Experimental data: publication PMC7862700, “An all-to-all approach to the identification of sequence-specific readers for epigenetic DNA modifications on cytosine”

Experiments:
Assay in all cases: DAPPL (digital affinity profiling via proximity ligation, sequencing); 10 mM Tris-HCl pH 7.5, 50 mM NaCl, 1 mM DTT, 4% glycerol, room temperature, 30 min; GST-TFs on glutathione beads, 16-mer random dsDNA library, 0.1% formaldehyde crosslink after washing; high values mean tight binding
FLI1 = target: T1, FLI1 (Homo sapiens, UniProt Q01543 1-452); conditions: protein: recombinant; tags: N-terminal GST; dsDNA, one strand shown
T1 sequence: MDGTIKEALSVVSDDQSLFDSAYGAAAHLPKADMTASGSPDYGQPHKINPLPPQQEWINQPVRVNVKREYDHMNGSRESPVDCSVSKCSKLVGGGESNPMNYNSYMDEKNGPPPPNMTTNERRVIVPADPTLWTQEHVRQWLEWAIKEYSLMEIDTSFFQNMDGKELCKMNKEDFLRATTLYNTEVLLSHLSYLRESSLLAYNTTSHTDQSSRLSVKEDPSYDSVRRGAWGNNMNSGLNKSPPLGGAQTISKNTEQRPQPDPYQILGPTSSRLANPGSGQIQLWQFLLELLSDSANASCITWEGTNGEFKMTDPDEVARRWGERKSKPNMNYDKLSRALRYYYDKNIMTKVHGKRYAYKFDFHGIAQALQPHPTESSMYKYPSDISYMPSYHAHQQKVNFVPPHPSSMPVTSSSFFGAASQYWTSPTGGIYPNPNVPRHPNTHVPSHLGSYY
Summary of the method: (§1)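 Binding signal is given per hexamer as its read frequency for a factor divided by its frequency in the tag-only sample. GST-fused human transcription factors were expressed in yeast, captured on glutathione beads, barcoded with DNA and pooled with that sample, then incubated with 200 nmole of a 16-mer random double-stranded DNA library in Tris/NaCl/DTT/glycerol buffer for 30 min at room temperature. The pools were then washed, crosslinked, proximity-ligated, amplified by PCR and sequenced on an Illumina NextSeq500.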

ELK1 = target: T2, ELK1 (Homo sapiens, UniProt P19419 1-428); conditions: protein: recombinant; tags: N-terminal GST; dsDNA, one strand shown
T2 sequence: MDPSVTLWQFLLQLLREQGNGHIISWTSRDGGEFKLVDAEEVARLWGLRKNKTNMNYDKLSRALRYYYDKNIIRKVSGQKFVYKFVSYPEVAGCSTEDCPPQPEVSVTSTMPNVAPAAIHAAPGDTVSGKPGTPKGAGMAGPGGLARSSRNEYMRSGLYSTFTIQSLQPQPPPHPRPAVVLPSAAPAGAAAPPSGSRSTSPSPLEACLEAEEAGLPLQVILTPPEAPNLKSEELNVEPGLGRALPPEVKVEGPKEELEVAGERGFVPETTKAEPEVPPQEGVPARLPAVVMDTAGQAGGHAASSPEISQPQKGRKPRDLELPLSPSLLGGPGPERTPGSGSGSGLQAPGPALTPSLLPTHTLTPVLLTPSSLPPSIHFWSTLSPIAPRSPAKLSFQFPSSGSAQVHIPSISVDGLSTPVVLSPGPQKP
Summary of the method: as §1

GABPA = target: T3, GABPA (Homo sapiens, UniProt Q06546 1-454); conditions: protein: recombinant; tags: N-terminal GST; dsDNA, one strand shown
T3 sequence: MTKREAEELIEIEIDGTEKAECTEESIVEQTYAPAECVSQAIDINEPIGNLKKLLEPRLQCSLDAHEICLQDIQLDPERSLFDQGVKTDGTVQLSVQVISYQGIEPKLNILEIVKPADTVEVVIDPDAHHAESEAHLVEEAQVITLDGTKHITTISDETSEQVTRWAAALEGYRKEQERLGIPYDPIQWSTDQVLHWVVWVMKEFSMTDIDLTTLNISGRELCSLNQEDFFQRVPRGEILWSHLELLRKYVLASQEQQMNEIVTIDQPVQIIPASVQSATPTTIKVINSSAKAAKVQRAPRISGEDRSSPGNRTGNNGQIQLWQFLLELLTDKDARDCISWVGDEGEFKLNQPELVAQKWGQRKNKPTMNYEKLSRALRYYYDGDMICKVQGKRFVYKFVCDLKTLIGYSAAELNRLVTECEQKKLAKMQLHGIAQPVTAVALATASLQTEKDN
Summary of the method: as §1

ERG = target: T4, ERG (Homo sapiens, UniProt P11308 1-479); conditions: protein: recombinant; tags: N-terminal GST; dsDNA, one strand shown
T4 sequence: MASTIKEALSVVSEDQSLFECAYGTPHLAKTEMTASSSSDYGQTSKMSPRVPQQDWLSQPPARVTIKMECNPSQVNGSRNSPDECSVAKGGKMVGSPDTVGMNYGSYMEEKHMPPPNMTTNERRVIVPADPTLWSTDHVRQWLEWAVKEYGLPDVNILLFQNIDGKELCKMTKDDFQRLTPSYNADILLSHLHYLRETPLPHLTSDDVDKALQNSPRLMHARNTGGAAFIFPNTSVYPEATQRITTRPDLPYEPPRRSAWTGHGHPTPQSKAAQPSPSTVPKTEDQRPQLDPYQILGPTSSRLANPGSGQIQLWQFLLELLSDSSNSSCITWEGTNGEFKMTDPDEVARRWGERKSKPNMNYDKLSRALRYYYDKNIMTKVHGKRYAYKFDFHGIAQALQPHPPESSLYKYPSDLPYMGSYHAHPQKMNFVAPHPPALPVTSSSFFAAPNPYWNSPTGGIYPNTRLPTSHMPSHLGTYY
Summary of the method: as §1

ELF1 = ELF1 (Homo sapiens, UniProt P32519 1-619); conditions: protein: recombinant; tags: N-terminal GST; dsDNA, one strand shown
Summary of the method: as §1

EHF = target: T5, EHF (Homo sapiens, UniProt Q9NZC4 1-300); conditions: protein: recombinant; tags: N-terminal GST; dsDNA, one strand shown
T5 sequence: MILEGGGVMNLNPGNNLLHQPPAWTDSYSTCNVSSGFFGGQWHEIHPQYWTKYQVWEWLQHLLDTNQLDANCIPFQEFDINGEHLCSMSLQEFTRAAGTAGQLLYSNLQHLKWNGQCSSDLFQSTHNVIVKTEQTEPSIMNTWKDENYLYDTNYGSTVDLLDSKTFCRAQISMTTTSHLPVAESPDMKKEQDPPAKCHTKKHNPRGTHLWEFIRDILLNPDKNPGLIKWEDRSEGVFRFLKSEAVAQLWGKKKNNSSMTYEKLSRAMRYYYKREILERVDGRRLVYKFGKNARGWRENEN
Summary of the method: as §1

SPI1 = SPI1 (Homo sapiens, UniProt P17947 1-270); conditions: protein: recombinant; tags: N-terminal GST; dsDNA, one strand shown
Summary of the method: as §1

SPIB = SPIB (Homo sapiens, UniProt Q01892 1-262); conditions: protein: recombinant; tags: N-terminal GST; dsDNA, one strand shown
Summary of the method: as §1

ELK3 = target: T6, ELK3 (Homo sapiens, UniProt P41970 1-407); conditions: protein: recombinant; tags: N-terminal GST; dsDNA, one strand shown
T6 sequence: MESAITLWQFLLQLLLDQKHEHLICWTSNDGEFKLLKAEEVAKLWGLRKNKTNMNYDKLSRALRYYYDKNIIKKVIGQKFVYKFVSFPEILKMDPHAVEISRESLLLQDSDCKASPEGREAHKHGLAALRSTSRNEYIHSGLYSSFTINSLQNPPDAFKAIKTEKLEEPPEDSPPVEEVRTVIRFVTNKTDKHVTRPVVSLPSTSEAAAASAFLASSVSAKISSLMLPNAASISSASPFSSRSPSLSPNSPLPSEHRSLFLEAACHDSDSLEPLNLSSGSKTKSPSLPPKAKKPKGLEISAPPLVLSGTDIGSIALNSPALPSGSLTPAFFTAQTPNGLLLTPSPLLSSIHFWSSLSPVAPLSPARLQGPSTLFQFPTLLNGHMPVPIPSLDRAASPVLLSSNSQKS
Summary of the method: as §1

FEV = target: T7, FEV (Homo sapiens, UniProt Q99581 1-238); conditions: protein: recombinant; tags: N-terminal GST; dsDNA, one strand shown
T7 sequence: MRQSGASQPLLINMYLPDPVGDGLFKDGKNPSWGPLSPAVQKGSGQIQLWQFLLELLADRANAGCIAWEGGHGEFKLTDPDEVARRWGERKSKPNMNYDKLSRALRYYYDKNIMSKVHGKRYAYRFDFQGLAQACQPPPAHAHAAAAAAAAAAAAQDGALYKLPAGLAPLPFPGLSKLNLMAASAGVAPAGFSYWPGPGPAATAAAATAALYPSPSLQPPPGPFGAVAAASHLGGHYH
Summary of the method: as §1

ETV5 = ETV5 (Homo sapiens, UniProt P41161 1-510); conditions: protein: recombinant; tags: N-terminal GST; dsDNA, one strand shown
Summary of the method: as §1

HSF1 = HSF1 (Homo sapiens, UniProt Q00613 1-529); conditions: protein: recombinant; tags: N-terminal GST; chain copies: 3; dsDNA, one strand shown
Summary of the method: as §1

SPIC = target: T8, SPIC (Homo sapiens, UniProt Q8N5J4 1-248); conditions: protein: recombinant; tags: N-terminal GST; dsDNA, one strand shown
T8 sequence: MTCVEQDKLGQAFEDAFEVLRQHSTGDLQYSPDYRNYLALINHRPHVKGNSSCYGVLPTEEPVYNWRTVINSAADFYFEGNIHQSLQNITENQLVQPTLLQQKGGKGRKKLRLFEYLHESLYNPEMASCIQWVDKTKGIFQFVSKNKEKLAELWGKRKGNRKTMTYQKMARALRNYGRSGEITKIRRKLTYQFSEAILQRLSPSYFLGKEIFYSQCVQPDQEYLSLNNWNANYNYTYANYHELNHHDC
Summary of the method: as §1

ELF4 = ELF4 (Homo sapiens, UniProt Q99607 1-663); conditions: protein: recombinant; tags: N-terminal GST; dsDNA, one strand shown
Summary of the method: as §1

ELK4 = target: T9, ELK4 (Homo sapiens, UniProt P28324-2 1-405); conditions: protein: recombinant; tags: N-terminal GST; dsDNA, one strand shown
T9 sequence: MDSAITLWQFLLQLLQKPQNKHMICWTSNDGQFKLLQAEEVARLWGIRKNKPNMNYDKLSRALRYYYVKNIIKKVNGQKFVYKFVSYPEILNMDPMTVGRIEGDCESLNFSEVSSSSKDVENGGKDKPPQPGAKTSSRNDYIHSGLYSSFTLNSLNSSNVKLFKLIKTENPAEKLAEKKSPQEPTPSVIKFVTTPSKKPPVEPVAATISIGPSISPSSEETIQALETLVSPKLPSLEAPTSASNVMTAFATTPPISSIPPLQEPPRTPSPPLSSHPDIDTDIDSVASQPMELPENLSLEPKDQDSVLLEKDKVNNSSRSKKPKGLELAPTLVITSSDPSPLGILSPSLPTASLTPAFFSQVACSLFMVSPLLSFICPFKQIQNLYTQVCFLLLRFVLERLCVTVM
Summary of the method: as §1

ETV2 = target: T10, ETV2 (Homo sapiens, UniProt O00321 1-342); conditions: protein: recombinant; tags: N-terminal GST; dsDNA, one strand shown
T10 sequence: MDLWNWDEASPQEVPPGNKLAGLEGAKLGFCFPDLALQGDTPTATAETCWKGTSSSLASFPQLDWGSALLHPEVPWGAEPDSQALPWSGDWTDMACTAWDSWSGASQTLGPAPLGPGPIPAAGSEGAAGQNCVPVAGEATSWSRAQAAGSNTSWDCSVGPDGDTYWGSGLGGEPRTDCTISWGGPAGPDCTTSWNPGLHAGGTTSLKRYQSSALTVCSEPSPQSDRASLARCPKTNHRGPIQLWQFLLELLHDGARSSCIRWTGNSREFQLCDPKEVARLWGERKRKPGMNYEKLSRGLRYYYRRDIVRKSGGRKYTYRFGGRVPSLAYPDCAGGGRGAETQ
Summary of the method: as §1

ELF3 = target: T11, ELF3 (Homo sapiens, UniProt P78545 1-371); conditions: protein: recombinant; tags: N-terminal GST; dsDNA, one strand shown
T11 sequence: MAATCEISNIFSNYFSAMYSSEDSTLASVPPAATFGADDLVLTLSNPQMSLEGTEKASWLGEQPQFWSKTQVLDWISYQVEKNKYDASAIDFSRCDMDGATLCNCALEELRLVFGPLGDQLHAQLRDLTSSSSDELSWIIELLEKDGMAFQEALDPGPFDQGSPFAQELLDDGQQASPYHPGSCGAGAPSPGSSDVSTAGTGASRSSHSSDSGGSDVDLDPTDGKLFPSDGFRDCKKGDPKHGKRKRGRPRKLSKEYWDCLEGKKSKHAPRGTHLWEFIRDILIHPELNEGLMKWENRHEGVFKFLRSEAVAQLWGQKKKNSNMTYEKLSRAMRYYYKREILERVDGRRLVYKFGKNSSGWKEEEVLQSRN
Summary of the method: as §1

CRX = CRX (Homo sapiens, UniProt O43186 1-299); conditions: protein: recombinant; tags: N-terminal GST; dsDNA, one strand shown
Summary of the method: as §1

ETV1 = ETV1 (Homo sapiens, UniProt P50549 1-477); conditions: protein: recombinant; tags: N-terminal GST; dsDNA, one strand shown
Summary of the method: as §1

Chain of ELF1 (P32519 whole entry): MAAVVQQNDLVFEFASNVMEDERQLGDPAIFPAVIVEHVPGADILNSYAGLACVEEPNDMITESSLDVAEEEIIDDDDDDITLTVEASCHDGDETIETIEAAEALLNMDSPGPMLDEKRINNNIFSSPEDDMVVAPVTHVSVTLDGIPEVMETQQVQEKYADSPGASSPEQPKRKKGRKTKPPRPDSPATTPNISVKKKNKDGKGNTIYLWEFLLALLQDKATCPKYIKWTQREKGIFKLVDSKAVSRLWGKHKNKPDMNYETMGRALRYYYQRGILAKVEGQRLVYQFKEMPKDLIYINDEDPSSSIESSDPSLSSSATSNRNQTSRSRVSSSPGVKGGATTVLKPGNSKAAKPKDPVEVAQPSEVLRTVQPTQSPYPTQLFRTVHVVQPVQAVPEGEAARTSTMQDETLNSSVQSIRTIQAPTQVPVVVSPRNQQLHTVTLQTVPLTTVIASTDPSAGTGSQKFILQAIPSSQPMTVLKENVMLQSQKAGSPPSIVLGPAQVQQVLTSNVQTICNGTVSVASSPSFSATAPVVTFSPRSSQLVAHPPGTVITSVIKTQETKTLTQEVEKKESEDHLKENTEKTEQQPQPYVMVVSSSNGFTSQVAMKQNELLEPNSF
Chain of HSF1 (Q00613 whole entry): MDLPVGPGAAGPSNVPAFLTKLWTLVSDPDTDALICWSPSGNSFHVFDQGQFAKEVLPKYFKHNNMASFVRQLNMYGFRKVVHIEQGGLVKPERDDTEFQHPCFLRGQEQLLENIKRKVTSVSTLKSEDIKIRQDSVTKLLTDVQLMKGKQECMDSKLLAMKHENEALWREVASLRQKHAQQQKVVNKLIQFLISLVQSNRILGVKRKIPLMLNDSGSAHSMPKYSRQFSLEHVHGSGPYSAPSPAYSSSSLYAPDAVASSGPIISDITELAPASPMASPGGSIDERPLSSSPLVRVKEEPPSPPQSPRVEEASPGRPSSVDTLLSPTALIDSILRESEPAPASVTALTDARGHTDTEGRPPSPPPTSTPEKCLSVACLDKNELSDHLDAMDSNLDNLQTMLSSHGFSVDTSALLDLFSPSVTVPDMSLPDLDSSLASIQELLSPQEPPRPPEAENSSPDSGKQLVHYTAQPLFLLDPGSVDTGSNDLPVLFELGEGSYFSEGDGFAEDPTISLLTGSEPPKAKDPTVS
Chain of SPIB (Q01892 whole entry): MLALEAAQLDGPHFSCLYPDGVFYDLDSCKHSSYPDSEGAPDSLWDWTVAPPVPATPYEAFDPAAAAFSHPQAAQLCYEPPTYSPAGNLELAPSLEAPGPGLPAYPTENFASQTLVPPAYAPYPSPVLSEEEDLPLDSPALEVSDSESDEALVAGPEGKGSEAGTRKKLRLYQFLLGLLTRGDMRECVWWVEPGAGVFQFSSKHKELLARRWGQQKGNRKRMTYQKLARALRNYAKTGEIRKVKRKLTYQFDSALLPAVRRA
Chain of ETV1 (P50549 whole entry): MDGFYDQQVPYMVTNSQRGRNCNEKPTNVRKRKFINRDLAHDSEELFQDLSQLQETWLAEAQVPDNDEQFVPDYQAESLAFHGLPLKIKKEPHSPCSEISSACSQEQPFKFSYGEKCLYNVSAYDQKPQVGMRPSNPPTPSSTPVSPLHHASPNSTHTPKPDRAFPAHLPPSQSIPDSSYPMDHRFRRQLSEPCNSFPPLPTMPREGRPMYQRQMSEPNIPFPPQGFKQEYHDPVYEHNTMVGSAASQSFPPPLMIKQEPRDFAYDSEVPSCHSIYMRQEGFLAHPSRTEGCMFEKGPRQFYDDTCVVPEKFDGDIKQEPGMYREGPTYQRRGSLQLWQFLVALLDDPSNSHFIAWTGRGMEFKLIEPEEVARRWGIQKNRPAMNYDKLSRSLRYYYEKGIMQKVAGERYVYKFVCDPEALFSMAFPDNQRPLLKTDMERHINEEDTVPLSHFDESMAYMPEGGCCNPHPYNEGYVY
Chain of ELF4 (Q99607 whole entry): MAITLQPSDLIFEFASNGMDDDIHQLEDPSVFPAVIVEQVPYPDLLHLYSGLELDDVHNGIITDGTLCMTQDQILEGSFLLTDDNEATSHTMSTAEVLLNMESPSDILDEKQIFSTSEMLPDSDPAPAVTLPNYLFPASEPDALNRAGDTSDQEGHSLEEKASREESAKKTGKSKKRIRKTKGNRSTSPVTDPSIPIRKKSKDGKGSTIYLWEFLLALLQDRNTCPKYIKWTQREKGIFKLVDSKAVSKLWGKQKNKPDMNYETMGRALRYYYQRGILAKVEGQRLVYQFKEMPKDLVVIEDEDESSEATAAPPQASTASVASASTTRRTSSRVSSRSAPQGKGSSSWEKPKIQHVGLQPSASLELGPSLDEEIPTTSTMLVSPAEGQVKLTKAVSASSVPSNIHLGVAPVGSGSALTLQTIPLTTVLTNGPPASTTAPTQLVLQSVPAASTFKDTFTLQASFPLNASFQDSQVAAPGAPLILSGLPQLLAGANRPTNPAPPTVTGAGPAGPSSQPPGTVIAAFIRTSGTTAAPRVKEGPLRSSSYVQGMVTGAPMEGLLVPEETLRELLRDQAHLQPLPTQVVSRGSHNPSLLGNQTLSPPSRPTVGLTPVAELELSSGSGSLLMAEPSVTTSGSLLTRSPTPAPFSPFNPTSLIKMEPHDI
Chain of ETV5 (P41161 whole entry): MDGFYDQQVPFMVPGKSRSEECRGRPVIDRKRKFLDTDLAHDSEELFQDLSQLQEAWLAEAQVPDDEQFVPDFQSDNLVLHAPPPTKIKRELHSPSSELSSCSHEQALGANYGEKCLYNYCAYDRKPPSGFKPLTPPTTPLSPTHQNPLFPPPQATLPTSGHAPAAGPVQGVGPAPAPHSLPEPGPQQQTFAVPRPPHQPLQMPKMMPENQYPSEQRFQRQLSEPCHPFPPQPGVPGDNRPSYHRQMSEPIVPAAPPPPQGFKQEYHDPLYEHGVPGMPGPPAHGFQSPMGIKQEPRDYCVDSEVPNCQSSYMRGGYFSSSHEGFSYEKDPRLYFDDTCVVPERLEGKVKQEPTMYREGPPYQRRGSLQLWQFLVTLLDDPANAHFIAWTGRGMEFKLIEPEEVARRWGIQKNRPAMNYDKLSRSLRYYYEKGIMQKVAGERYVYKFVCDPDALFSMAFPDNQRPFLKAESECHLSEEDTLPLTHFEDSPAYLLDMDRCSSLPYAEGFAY
Chain of CRX (O43186 whole entry): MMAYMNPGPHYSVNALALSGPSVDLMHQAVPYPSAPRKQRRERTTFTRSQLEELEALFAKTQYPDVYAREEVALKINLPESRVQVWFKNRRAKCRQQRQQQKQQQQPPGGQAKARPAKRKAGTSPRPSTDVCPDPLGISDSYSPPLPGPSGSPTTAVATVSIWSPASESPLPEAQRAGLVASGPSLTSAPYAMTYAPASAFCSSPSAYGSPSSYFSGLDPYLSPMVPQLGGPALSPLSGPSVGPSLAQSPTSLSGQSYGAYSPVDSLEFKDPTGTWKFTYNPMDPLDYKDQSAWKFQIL

TCGCTA
binding signal (FLI1): 1.17 fold enrichment (6-mer frequency, TF over GST control) | binding signal (ELK1): 1.09 fold enrichment (6-mer frequency, TF over GST control) | binding signal (GABPA): 1.24 fold enrichment (6-mer frequency, TF over GST control) | binding signal (ERG): 1.07 fold enrichment (6-mer frequency, TF over GST control) | binding signal (ELF1): 1.11 fold enrichment (6-mer frequency, TF over GST control) | binding signal (EHF): 1.02 fold enrichment (6-mer frequency, TF over GST control) | binding signal (SPI1): 1.04 fold enrichment (6-mer frequency, TF over GST control) | binding signal (SPIB): 1.05 fold enrichment (6-mer frequency, TF over GST control) | binding signal (ELK3): 1.23 fold enrichment (6-mer frequency, TF over GST control) | binding signal (FEV): 1.08 fold enrichment (6-mer frequency, TF over GST control) | binding signal (ETV5): 1.07 fold enrichment (6-mer frequency, TF over GST control) | binding signal (HSF1): 1.15 fold enrichment (6-mer frequency, TF over GST control) | binding signal (SPIC): 1.06 fold enrichment (6-mer frequency, TF over GST control) | binding signal (ELF4): 1.11 fold enrichment (6-mer frequency, TF over GST control) | binding signal (ELK4): 1.16 fold enrichment (6-mer frequency, TF over GST control) | binding signal (ETV2): 1.24 fold enrichment (6-mer frequency, TF over GST control) | binding signal (ELF3): 1.03 fold enrichment (6-mer frequency, TF over GST control) | binding signal (CRX): 1.12 fold enrichment (6-mer frequency, TF over GST control) | binding signal (ETV1): 1.08 fold enrichment (6-mer frequency, TF over GST control)
